Compound activity deposited in PubChem by several laboratories.
PP5 inh: PP5 (human) phosphatase inhibition | P53041 | purified PP5c, OMFP substrate fluorescence | inhibition, % at 6.7 µM | 0.18% of 320,000 active;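 active means inhibition above the campaign's mean inhibition across all tested compounds plus 3 SD, cut at about 9.5% in these data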
PP1 counter: blocks human PP1-alpha phosphatase, a PP5 counter-screen. P62136. purified PP1alpha, OMFP fluorescence. inhibition, % at 6.7 µM. 0.9% of 320,000 active;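 active means inhibition above the mean inhibition of all tested compounds plus 3 SD, computed separately for each screening campaign, cut at about 15% in these data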
Target sequence (P62136 whole entry, looked up): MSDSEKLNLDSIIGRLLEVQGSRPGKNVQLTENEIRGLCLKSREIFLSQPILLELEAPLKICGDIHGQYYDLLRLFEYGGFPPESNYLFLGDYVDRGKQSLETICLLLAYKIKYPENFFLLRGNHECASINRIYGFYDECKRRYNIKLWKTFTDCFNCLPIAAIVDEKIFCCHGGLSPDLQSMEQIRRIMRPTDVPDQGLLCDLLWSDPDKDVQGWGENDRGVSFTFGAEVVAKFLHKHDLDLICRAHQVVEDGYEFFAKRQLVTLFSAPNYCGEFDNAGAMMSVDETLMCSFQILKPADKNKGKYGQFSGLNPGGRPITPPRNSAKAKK
CSC inhib: cancer stem cell inhibition. cancer stem cell-like cells viability, luminescence. inhibition, % at 7.5 µM. 1.1% of 300,000 active; in the data active means inhibition above about 75%; tested in HMLE shEcad cells
SKKanGAS inh: SKKanGAS growth inhibition; S. pyogenes SKKanGAS, kanamycin growth, BacTiter-Glo, 6 h; inhibition, % at 7.5 µM; 1.3% of 300,000 active; AID 1662;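 active means mean replicate score, as percent of positive control median, at least 50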;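 further: strain carries kanamycin resistance gene driven by streptokinase promoter and grows in 40 µg/ml kanamycin; loss of luminescence reflects streptokinase promoter inhibition or plain growth inhibition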
Beta apoptosis: beta cell apoptosis inhibition; INS-1E cytokine-induced death, ATP luminescence, 48 h; percent of positive-control rescue, neutral wells zero; protection from apoptosis, % (concentration not given with the values); 0.8% of 300,000 active; AID 435005;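 active means Every replicate reaches about 75%, or at least half do and their mean reaches it too, limit read from the data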;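 further: higher means more ATP so stronger rescue from cytokine killing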
PP1 confirm: human PP1 phosphatase inhibition, confirmation | shares compounds with PP1 counter | purified PP1alpha, OMFP substrate fluorescence | inhibition, % at 6.7 µM | 52% of 1,900 active | AID 2358;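 active means mean PP1 inhibition above a set limit taken from the earlier primary screen, cut at about 15% in these data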
PP5 inh counter: counter-screen for PP1 inhibitors: human PP5 phosphatase inhibition; shares compounds with PP1 counter; inhibition, % at 6.7 µM; purified PP5c, OMFP fluorescence; 4% of 1,900 active; AID 2360;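 active means mean PP5 inhibition over triplicate wells above about 9.5% taken from the earlier PP1 screen, limit read from the data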
Hits are given with their value; . = inactive; ? = inconclusive; / = not tested or not shown. A selection: hits, their analogues and other compounds. The true share with any hit is near 3.1%.

SMILES | PP5 inh | PP1 counter | CSC inhib | SKKanGAS inh | Beta apoptosis | PP1 confirm | PP5 inh counter
CCCCCCCCCCCCCCCC[n+]1ccc(/C=N/O)cc1 | . | 53.8 | 100.2 | / | 123.0 | 32.2 | 14.9
COc1ccc(S(=O)(=O)N(CC(=O)NN=C2CCN(C)CC2)c2cc(Cl)ccc2OC)cc1OC | . | . | . | . | . | / | /
C#CCOCCOCCOCCNc1nc(N2CCN(C(=O)[C@H]([C@@H](C)CC)n3cc([C@@H](N)CC(C)C)nn3)CC2)nc(N2CCN(C(=O)[C@H](Cc3cc4ccccc4[nH]3)n3cc([C@@H](N)C(C)CC)nn3)CC2)n1 (stereo not given in full) | / | / | / | . | / | / | /
Cc1ccc(NC(=O)Nc2nnc(-c3ccncc3)s2)cc1C | . | 25.4 | . | . | / | 29.1 | .
CCN(CC(=O)Nc1cccc(OC)c1)C(=O)c1cnc(Cl)c(Cl)c1 | . | . | . | . | . | / | /
COc1ccccc1NC(=O)COc1cccnc1[N+](=O)[O-] | / | / | . | / | . | / | /
Cc1nnc2sc(-c3ccc(NC(=O)CSc4ccc(Cl)cc4)cc3)nn12 | . | 17.5 | . | . | . | . | .
Cc1ccc(S(=O)(=O)n2ccc3c(OCCOCCSCC(NC(=O)OC(C)(C)C)C(=O)O)cccc32)cc1 (stereo not given) | . | 20.7 | . | . | . | . | .
COc1ccccc1CCC(=O)OCC(=O)c1c(N)n(CC(C)C)c(=O)n(C)c1=O | . | 83 | . | . | . | . | .
O=C(NCc1n[nH]c(=S)n1-c1ccc(Cl)c(Cl)c1)c1ccco1 | . | . | . | . | . | / | /
Nc1nc(N)c2cc(Sc3ccc4ccccc4c3)ccc2n1 | . | 23 | 119 | 109 | 109 | . | .
C=CCN(CC=C)S(=O)(=O)c1ccc(C(=O)Nc2nnc(CSC)o2)cc1 | . | 22 | . | . | . | 19 | .
COc1ccc(OC)c(NC(=O)CSc2nnc(CCCO)n2-c2ccccc2)c1 | . | 21 | . | . | . | . | .
c1ccc(-c2nccc(-c3ccc(-n4cnc5ccccc54)cc3)n2)cc1 | . | 18.1 | . | . | . | 24.5 | .
O=C(CN1C(=O)S/C(=C\c2ccc(Cl)cc2)C1=O)NC1C=CS(=O)(=O)C1 (stereo not given) | . | . | . | . | . | / | /
CNC(=O)/C(C#N)=C/c1cn(CC(=O)NCc2ccco2)c2ccccc12 | . | . | . | . | . | / | /
Cc1ccc(NC(=S)NCc2ccccc2)cc1S(=O)(=O)N1CCCCC1 | . | . | / | . | . | / | /
Cc1ccc(-c2nc3cc(NC(=O)C(C)C)ccc3o2)cc1 | . | . | . | . | . | / | /
O=C(CSc1nnc(-c2ccccc2F)o1)Nc1ccc(N2CCOCC2)cc1 | . | . | / | / | . | / | /
O=[N+]([O-])c1cc(CN2CCN(c3ccccc3)CC2)c(O)c2ncccc12 | . | 19.1 | . | ? | 95.0 | 29.1 | .
C=CCn1c(O)c(N=NC(=O)c2ccccc2NS(=O)(=O)c2cccs2)c2ccccc21 | . | . | . | . | . | / | /
Cc1ccc(S(=O)(=O)n2ccc3c(OCCOCCNCc4ccc(F)cc4)cccc32)cc1 | . | 18.4 | . | . | . | . | .
O=C(O)c1ccc(NC(=O)C2C3CCC(O3)C2C(=O)O)cc1 (stereo not given) | 79 | 75 | . | . | . | 31 | 37
CC(C)(C)c1cc(Br)ccc1OCC(=O)Nc1ncn[nH]1 | . | 23.4 | . | . | . | 19.6 | .
O=C(Cn1cnc2sc(-c3ccccc3)cc2c1=O)NCc1ccco1 | . | 21.5 | . | / | . | 19.1 | .
SMILES | PP5 inh | PP1 counter | CSC inhib | SKKanGAS inh | Beta apoptosis | PP1 confirm | PP5 inh counter
Cc1ccc(NC(=O)c2cccs2)cc1S(=O)(=O)Nc1cccc(Cl)c1 | . | . | . | . | . | / | /
O=C(NC(=S)Nc1cccnc1)c1cccs1 | . | . | / | . | . | / | /
CCOC(=O)N1CCC(N2C(=O)c3ccccc3C2Nc2ccc(S(=O)(=O)N3CCCCC3)cc2)CC1 (stereo not given) | . | . | . | . | . | / | /
N#CC1=C2N=C(N)c3c(sc4c3CCCCC4)N2C2=C(C(=O)CCC2)C1c1ccccc1 (stereo not given) | . | 18 | . | . | . | . | .
O=C(CSc1nc2ccsc2c(=O)n1CC1CCC(C(=O)O)CC1)c1ccc(F)cc1 (stereo not given) | . | . | . | . | . | / | /
COc1ccc(C(=O)NC2=Nc3ccccc3N=C(C)C2c2ccccc2)cc1 (stereo not given) | . | . | . | . | . | / | /
